Among the data in PubChem BioAssay (Tox21) are outcome values, retold here.

The structures appear in SMILES notation. Inconclusive results are not listed. Activity calls are given as the source filed them. Calls follow the shape of the dose curve; as a rule, active = well fitted cell-killing curve with a large enough effect in the repeat runs; inconclusive = weak or mixed curves, or effect the other way; inactive = no such curve, though single readings can be large or run the other way.

This assay can be described thus: qHTS assay to identify small molecule antagonists of the peroxisome proliferator-activated receptor gamma (PPARg) signaling pathway - cell viability counter screen (AID 743194). Also: nearly all actives have a fitted effect of over 55% in size. The conditions noted are these: PPARg-bla HEK293H viability, CellTiter-Glo luminescence, 17 h, co-treated with 50 nM rosiglitazone; series mostly up to 62.6 µM. From the text: U.S. Tox21 Program National Center for Advancing Translational Sciences [NCATS] NIH Chemical Genomics Center [NCGC] U.S. Environmental Protection Agency [EPA] National Institutes of Environmental Health Sciences [NIEHS] National Toxicology Program [NTP] U.S. Food and Drug Administration [FDA] Tox21 Assay Overview: The peroxisome proliferator-activated receptors (PPARs) are lipid-activated transcription factors of the nuclear receptor superfamily with three distinct subtypes namely PPAR alpha, PPAR delta (also called PPAR beta) and PPAR gamma (PPARg). All these subtypes heterodimerize with Retinoid X receptor (RXR) and these heterodimers regulate transcription of various genes. PPAR-gamma receptor (glitazone receptor) is involved in the regulation of glucose and lipid metabolism. To identify the compounds that activate PPAR-gamma signaling, GeneBLAzer PPAR gamma UAS-bla HEK293H cell line (Invitrogen, Carlsbad, CA, USA) containing a beta-lactamase reporter gene under the control of an Upstream Activator Sequence (UAS) was used to screen the Tox21 compound library. The cytotoxicity of the Tox21 compound library against the PPARg-bla cell line was tested in parallel by measuring the cell viability using CellTiter-Glo assay in the same wells.
Tox21 Assay Protocol Summary: PPARg-bla cells were dispensed at 3000 cells/5uL/well in 1536-well black wall/clear bottom plates using a Multidrop Combi (Thermo Fisher Scientific, Waltham, MA) dispenser. After the assay plates were incubated at 37 C and 5% CO2 for 5 h, 23 nL of compounds dissolved in DMSO, positive controls or DMSO only was transferred to the assay plate by a Pintool station (Kalypsys, San Diego, CA), followed by addition of 1ul Rosiglitazone (50 nM, final concentration in the wells). The assay plates were incubated at 37 C for 17 h, and then 1 uL of LiveBLAzerTM B/G FRET substrate was added using a Bioraptr Flying Reagent Dispenser (FRD) workstation (Beckman Coulter, Indianapolis, IN, USA). The assay plates were incubated at room temperature for 1 h and fluorescence intensity was measured by an Envision plate reader (PerkinElmer, Shelton, CT). For cell viability readout that measures cytotoxicity, 4 ul/well of CellTiter-Glo reagent was added into the assay plates using a Flying Reagent Dispenser. After 30 min incubation at room temperature, the luminescence intensity in the plates was measured using a ViewLux plate reader (PerkinElmer).
Regarding `CC(C)OCCO`, the result was inactive. Then `CC(CC(=O)Cl)CC(C)(C)C` (stereo not given), with “inactive”; and `CCC(C)SSC(C)CC` (stereo not given), with “inactive”. The value for `C[Si](C)(C)O[Si](O)(O)O` was “inactive”; that for `CCN1CCN(C(=O)N[C@@H](C(=O)N[C@@H]2C(=O)N3C(C(=O)O)=C(CSc4nnnn4C)CS[C@H]23)c2ccc(O)cc2)C(=O)C1=O` was “inactive”. The value for `CC(C)(C)C(=O)NCCCC(=O)O` was “inactive”; that for `Cc1ccc(S(=O)(=O)NC(=O)NN2CC3CCCC3C2)cc1` (stereo not given) was “inactive”.

Consider `CC(O)CCCCn1c(=O)c2c(ncn2C)n(C)c1=O` (stereo not given), for which the outcome was inactive.

Regarding `CC1(C)C(=O)C(C)(C)C1=O`, the outcome was inactive.

Consider `C=CC(=O)OCC[N+](C)(C)C`, for which the outcome was inactive. For the compound `CC12CCCC=C1C(=O)OC2=O` (stereo not given), the outcome was inactive. As for `NNC(=O)CCCCC(=O)NN`, the result was inactive. Then `CCCCCCCCCCCCCC(=O)OCC`, with “inactive”; and `Cc1cccc(N)n1`, with “inactive”; and `Nc1cc(S(=O)(=O)O)ccc1O`, with “inactive”. Then `O=C(O)/C=C(\CC(=O)O)C(=O)O`, with “inactive”; and `C/C=C/C(=O)CCCC`, with “inactive”; and `O=C1CCCc2c(O)cccc21`, with “inactive”. As to `CC(=O)c1c(C)cc(C(C)(C)C)cc1C`, the outcome was inactive. `COc1cc(NS(=O)(=O)c2ccc(N)cc2)ncn1`: the outcome was inactive.

Consider `BrCCOc1ccccc1`, for which the outcome was inactive. Turning to `CCCCCCCCCCCBr`, the outcome was inactive. Take `CC[C@@]1(c2ccccc2)NC(=O)N(C)C1=O`: the result was inactive. Then `CC(=O)O[C@@H]1CC2C3CCc4cc(OC(=O)c5ccccc5)ccc4C3CCC2(C)[C@H]1OC(C)=O` (stereo not given in full), with “inactive”. The value for `CCCCC(CC)COC(=O)CC#N` (stereo not given) was “inactive”. On to `CCCC[O][Al]([O]CCCC)[O]CCCC`, for which the result was inactive. The value for `CCCc1ccc(O)c(OC)c1` was “inactive”; that for `CCCCC(CC)CCC(CC(C)C)OS(=O)(=O)O` (stereo not given) was “inactive”. The value for `CC(CN1CC(=O)NC(=O)C1)N1CC(=O)NC(=O)C1` (stereo not given) was “inactive”.

For the compound `Cc1cc(=O)oc2cc(O[C@@H]3SC[C@@H](O)[C@H](O)[C@H]3O)ccc12`, the result was inactive.

Consider `CCOc1ccccc1OCCN[C@H](C)Cc1ccc(OC)c(S(N)(=O)=O)c1`, for which the result was inactive. On to `O=C[C@@H](O)[C@H](O)[C@H](O)CO`, for which the outcome was inactive. Then `CCOC(=O)[C@H](CCc1ccccc1)N[C@H]1CS[C@H](c2cccs2)CN(CC(=O)O)C1=O`, with “inactive”; and `Clc1ccc2c(c1)Nc1ccccc1S2`, with “inactive”; and `OCCC(F)(F)C(F)(F)C(F)(F)C(F)(F)C(F)(F)C(F)(F)F`, with “inactive”. As for `CCCCCCCCC1CO1` (stereo not given), the result was inactive. Take `CC1(C)S[C@@H]2[C@H](NC(=O)Cc3ccccc3)C(=O)N2[C@H]1C(=O)O` (tested in a mixture with another compound): the result was inactive. The value for `CC[N+](C)(CC)CC` was “inactive”; that for `CCC(C)(C)C` was “inactive”; that for `CCCC(=O)CC` was “inactive”.
